Inconclusive results are not listed. The source made the active and inactive calls.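 Rule for the calls, unless noted: active = normalized viability below 100% at a tested concentration; inactive = the rest.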

The nature of test [1]: growth inhibition of DIPG glioma cells, dose response, cell-based, JHH-DIPG-1, MIPE4.0, CellTiter-Glo, qHTS (AID 1347062; cut-off not given, nearly all actives have AC50 up to about 27 µM;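 for AC50: cells exposed to compound for two days before readout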). The conditions noted are these: JHH-DIPG-1 viability, CellTiter-Glo ATP luminescence.
A short description of test [2]: growth inhibition of DIPG glioma cells, dose response, cell-based, SU-DIPG-IV, MIPE4.0, CellTiter-Glo, qHTS (AID 1347063; cut-off not given, nearly all actives have AC50 up to about 30 µM;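 note: compound exposure lasted 48 hours before the viability readout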). Particulars: SU-DIPG-IV viability, CellTiter-Glo ATP luminescence. On the technique in general: Cellular ATP, detected with luciferase, serves as a proxy for viable cell number.
Test [3] in a line: growth inhibition of DIPG glioma cells, dose response, cell-based, SU-DIPG-XIII, MIPE5.0, CellTiter-Glo, qHTS (AID 1347064; cut-off not given, nearly all actives have AC50 up to about 23 µM;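 for AC50: cells exposed to compound for 48 hours before the viability read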). The conditions noted are these: SU-DIPG-XIII viability, CellTiter-Glo ATP luminescence.
The nature of test [4]: viability loss in pontine glioma line – cell-based, SU-DIPG-XXV, MIPE5.0, CellTiter-Glo, qHTS, dose response (AID 1347065; cut-off not given, nearly all actives have AC50 up to about 26 µM;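 note: cells exposed to compound for 48 hours before ATP readout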). Particulars: CellTiter-Glo ATP luminescence.
Test [5] is described as follows: sensitizers of A549 cells to miR-34 induction, primary screen, imaging, A549 dox-inducible miR-34, nuclei and caspase counts (AID 1347080;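 active = compounds whose cell count with miR-34 switched on is under 0.7 times the count with it off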). Particulars: A549 miR-34 inducible, Hoechst nuclei count, 48 h.
Test [6] can be described thus: survival rescue of mitochondrial mutant cells in low glucose, primary screen, MELAS cybrids, Rieske KO mouse fibroblasts, CellTiter-Glo (AID 1508586;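 active = mean z-score across replicates of 1.96 or higher in either the MELAS or the Rieske mutant cell line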;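 note: z relative to plate mean and SD of compound and empty wells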).
A short description of test [7]: SU-DIPG-VI glioma cell viability, MIPE4.0 library, CellTiter-Glo luminescence, qHTS (AID 1347066; cut-off not given, nearly all actives have AC50 up to about 30 µM;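 note: cells exposed to compound for 48 hours before readout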). Particulars: CellTiter-Glo ATP luminescence.
Test [8] in a line: JHH-DIPG-1 glioma cell viability, MIPE5.0 library, CellTiter-Glo luminescence, qHTS (AID 1347067; cut-off not given, nearly all actives have AC50 up to about 26 µM;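 note: cells exposed to compound for 48 hours before readout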). Particulars: JHH-DIPG-1 glioma viability, CellTiter-Glo ATP luminescence.
Test [9] is described as follows: SU-DIPG-XXV glioma cell viability, MIPE5.0 library, qHTS (AID 1347068; cut-off not given, nearly all actives have IC50 up to about 30 µM;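 for IC50: cells exposed to compound for 48 hours before viability readout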).
A short description of test [10]: modifiers of HSF1 nuclear foci, imaging, Selleck Cancer Library (AID 1347162; in the data active = plate-normalised HSF1 focus index below about 0.46). The conditions noted are these: human cells, at 10 µM; SSMD: measured here: HSF1 foci SSMD mean; cell count: measured here: cell number; plate-normalised HSF1 focus index: stronger effect = lower value.
Test [11] can be described thus: ovarian cancer cell viability with rucaparib, profiling panel, oncology-focused library, rucaparib conditional (AID 1508598). Particulars: patient-derived ovarian cancer cells, CellTiter-Glo viability, 144 h, stronger effect = lower value.
Where [12] appears, read: stronger effect = lower value, cell number ratio, induced over uninduced.
[13] abbreviates: measured here: relative caspase fold change +Dox/-Dox.
Where [14] appears, read: measured here: total cells with miR-34 induction, stronger effect = lower value.
Setting [15] is: measured here: total cells without miR-34 induction.
Setting [16] is: MELAS cybrid survival, CellTiter-Glo 48 h, stronger effect = higher value.
[17] abbreviates: Rieske KO mouse fibroblast survival, CellTiter-Glo 72 h.

`NC1(Cc2ccc(Cl)cc2)CCN(c2ncnc3[nH]ccc23)CC1`: the AC50 (in general, the concentration giving half of the maximal activity seen) was 20.9 µM (active) in test [1], 11.8 µM (active) in test [2], 14.8 µM (active) in test [3] and 14.8 µM (active) in [4]. The fold change is 0.99 (inactive) in test [5] (setting [12]) and 0.525 in test [5] (setting [13]). The results for the cell count in [5] (setting [14]) and in [5] (setting [15]) were 7470 and 7540, respectively. Also, the z-score in [6] (setting [16]) is -0.165 (inactive); in test [6] (setting [17]), -1.1.
As for `C[C@H](NC(=O)[C@@H](O)c1cc(F)cc(F)c1)C(=O)N[C@@H]1C(=O)N(C)c2ccccc2-c2ccccc21`, the outcome in test [1], in test [2], in [3], in [7], in test [8] and in test [9] was inactive.
Regarding `Fc1cc(-c2cccc3ncc(-c4cnn(C5CCNCC5)c4)nc23)cc(F)c1CN1CCOCC1`, the half-maximal activity concentration (AC50) was 20.9 µM (active) in test [1]; 18.7 µM (active) in [2]; 11.8 µM (active) in test [3]; 9.34 µM (active) in test [4]; 23.5 µM (active) in test [7]; 13.2 µM (active) in [8]. Moreover, the IC50 – broadly, the midpoint of a concentration-inhibition curve – in [9] is 23.5 µM (active). Also, the fold change in test [5] (setting [12]) was 0.713 (inactive); in [5] (setting [13]), 0.777. The cell count amounted to 5860 in [5] (setting [14]), 8220 in test [5] (setting [15]) and 6160 in [10]. Moreover, in test [10], the SSMD is -6.26. Moreover, the plate-normalised HSF1 focus index in test [10] is 0.613 (inactive). Also, the z-score in test [6] (setting [16]) is -0.567 (inactive); in test [6] (setting [17]) it was -0.329. Besides, the viability (in general, a read-out of living cells in per cent, often relative to untreated cells) was 105% (inactive) in test [11] (at 0.000305 µM, OCI-C5x cells, with rucaparib 10 µM, 100% = cells with rucaparib alone); 114% (inactive) in test [11] (at 0.000305 µM, OCI-C5x cells, without rucaparib); 77.7% (active) in [11] (at 0.000305 µM, OCI-P5x cells, with rucaparib 20 µM, 100% = cells with rucaparib alone); 90.5% (active) in test [11] (at 0.000305 µM, OCI-P5x cells, without rucaparib); 116% (inactive) in test [11] (at 0.00122 µM, OCI-C5x cells, with rucaparib 10 µM, 100% = cells with rucaparib alone); 118% (inactive) in test [11] (at 0.00122 µM, OCI-C5x cells, without rucaparib). The viability in test [11] (at 0.00122 µM, OCI-P5x cells, with rucaparib 20 µM, 100% = cells with rucaparib alone) was 18.8% (active); in [11] (at 0.00122 µM, OCI-P5x cells, without rucaparib), 18.7% (active); in [11] (at 0.00488 µM, OCI-C5x cells, with rucaparib 10 µM, 100% = cells with rucaparib alone), 112% (inactive); in [11] (at 0.00488 µM, OCI-C5x cells, without rucaparib), 114% (inactive); in test [11] (at 0.00488 µM, OCI-P5x cells, with rucaparib 20 µM, 100% = cells with rucaparib alone), 89.3% (active); in test [11] (at 0.00488 µM, OCI-P5x cells, without rucaparib), 99.1% (active). Moreover, the viability in test [11] (at 0.0195 µM, OCI-C5x cells, with rucaparib 10 µM, 100% = cells with rucaparib alone) is 110% (inactive); in test [11] (at 0.0195 µM, OCI-C5x cells, without rucaparib) it was 112% (inactive); in [11] (at 0.0195 µM, OCI-P5x cells, with rucaparib 20 µM, 100% = cells with rucaparib alone), 88.8% (active); in [11] (at 0.0195 µM, OCI-P5x cells, without rucaparib) it was 91.6% (active); in test [11] (at 0.0781 µM, OCI-C5x cells, with rucaparib 10 µM, 100% = cells with rucaparib alone), 99.8% (active); in test [11] (at 0.0781 µM, OCI-C5x cells, without rucaparib), 115% (inactive). In addition, the viability is 80.3% (active) in test [11] (at 0.0781 µM, OCI-P5x cells, with rucaparib 20 µM, 100% = cells with rucaparib alone); 96% (active) in test [11] (at 0.0781 µM, OCI-P5x cells, without rucaparib); 114% (inactive) in test [11] (at 0.313 µM, OCI-C5x cells, with rucaparib 10 µM, 100% = cells with rucaparib alone); 120% (inactive) in test [11] (at 0.313 µM, OCI-C5x cells, without rucaparib); 80.6% (active) in test [11] (at 0.313 µM, OCI-P5x cells, with rucaparib 20 µM, 100% = cells with rucaparib alone); 89.7% (active) in test [11] (at 0.313 µM, OCI-P5x cells, without rucaparib). Further, the viability in [11] (at 1.25 µM, OCI-C5x cells, with rucaparib 10 µM, 100% = cells with rucaparib alone) was 124% (inactive); in test [11] (at 1.25 µM, OCI-C5x cells, without rucaparib), 115% (inactive); in test [11] (at 1.25 µM, OCI-P5x cells, with rucaparib 20 µM, 100% = cells with rucaparib alone), 68.6% (active); in [11] (at 1.25 µM, OCI-P5x cells, without rucaparib), 80.5% (active); in [11] (at 5 µM, OCI-C5x cells, with rucaparib 10 µM, 100% = cells with rucaparib alone), 29.6% (active); in test [11] (at 5 µM, OCI-C5x cells, without rucaparib), 15.6% (active). The viability is 17.1% (active) in test [11] (at 5 µM, OCI-P5x cells, with rucaparib 20 µM, 100% = cells with rucaparib alone) and 20.9% (active) in test [11] (at 5 µM, OCI-P5x cells, without rucaparib).
Regarding `Cc1cn2cc(C(=O)N(C)CCO)cc(N[C@@H]3CCOc4cccc(C)c43)c2n1`, the result in test [1], in [2], in test [3], in test [7], in test [8] and in [9] was inactive.

For the origin of these results see PubChem BioAssay.
